From PubChem BioAssay AID1159580 (chemical genetic matrix, 2015)
Hit rate of the full screen: of about 5,500 compounds, about 2,000 (36%) were called active. Inconclusive results (about 18%) are left out. No stated cut-off is given here; in the data, active means normalized growth mostly below about 0.91 (no sharp cut-off); inconclusive means no clear call, values can overlap the other calls; inactive means mostly above about 0.92. Some of the results follow.

Assay: chemical genetic growth profiling, strain panel (AID 1159580);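 further: tested at 20 µM; growth read once vehicle control cultures reached saturation at 30 °C; 1 = growth at the plate median or of vehicle wells; lower values mean less growth of the strain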
Details: growth OD

Measured: normalized growth

C[C@H]1COc2c(N3CCN(C)CC3)c(F)cc3c(=O)c(C(=O)O)cn1c23
inactive: S. cerevisiae deletion strains, locus YJR075W, strain HOC1, active compounds read low 0.991 | S. cerevisiae deletion strains, locus YKL009W, strain mrt4, active compounds read low 1.01 | S. cerevisiae deletion strains, locus YKL068W, active compounds read low 1 | S. cerevisiae deletion strains, locus YKL085W, strain MDH1 (second series), active compounds read low 1.01 | S. cerevisiae deletion strains, locus YKL085W, strain MDH1, active compounds read low 1.01 | S. cerevisiae deletion strains, locus YKL160W, strain elf1, active compounds read low 1.01 | S. cerevisiae deletion strains, locus YKL190W, strain CNB1, active compounds read low 0.998 | S. cerevisiae deletion strains, locus YKR001C, strain vps1, active compounds read low 1.03 | S. cerevisiae deletion strains, locus YKR026C, strain gcn3, active compounds read low 1.02 | S. cerevisiae deletion strains, locus YKR091W, strain srl3, active compounds read low 1.03 | S. cerevisiae deletion strains, locus YLL001W, strain dnm1, active compounds read low 1.04 | S. cerevisiae deletion strains, locus YLL026W, active compounds read low 1.03 | S. cerevisiae deletion strains, locus YLL041C, strain sdh2, active compounds read low 1.02 | S. cerevisiae deletion strains, locus YLR027C, strain aat2, active compounds read low 1.03 | S. cerevisiae deletion strains, locus YLR039C, strain RIC1, active compounds read low 1.01 | S. cerevisiae deletion strains, locus YLR058C, strain SHM2, active compounds read low 1.01 | S. cerevisiae deletion strains, locus YLR102C, strain apc9, active compounds read low 1.01 | S. cerevisiae deletion strains, locus YLR113W, strain HOG1, active compounds read low 1.03 | S. cerevisiae deletion strains, locus YLR221C, strain rsa3, active compounds read low 0.984 | S. cerevisiae deletion strains, locus YLR258W, strain gsy2, active compounds read low 1.02 | S. cerevisiae deletion strains, locus YLR262C, strain YPT6 (second series), active compounds read low 1.02 | S. cerevisiae deletion strains, locus YLR262C, strain YPT6, active compounds read low 1.01 | S. cerevisiae deletion strains, locus YLR268W, strain sec22, active compounds read low 1 | S. cerevisiae deletion strains, locus YLR320W, strain mms22, active compounds read low 1.02 | S. cerevisiae deletion strains, locus YLR330W, strain CHS5, active compounds read low 1 | S. cerevisiae deletion strains, locus YLR342W, strain FKS1 (second series), active compounds read low 0.984 | S. cerevisiae deletion strains, locus YLR342W, strain FKS1, active compounds read low 1.03 | S. cerevisiae deletion strains, locus YLR357W, strain rsc2, active compounds read low 1.02 | S. cerevisiae deletion strains, locus YLR370C, strain arc18, active compounds read low 1.03 | S. cerevisiae deletion strains, locus YLR371W, strain rom2, active compounds read low 1 | S. cerevisiae deletion strains, locus YLR384C, strain iki3, active compounds read low 1.03 | S. cerevisiae deletion strains, locus YLR418C, strain cdc73, active compounds read low 1.02 | S. cerevisiae deletion strains, locus YML016C, strain PPZ1, active compounds read low 1.01 | S. cerevisiae deletion strains, locus YML032C, strain rad52, active compounds read low 0.965 | S. cerevisiae deletion strains, locus YML120C, strain ndi1, active compounds read low 1.01 | S. cerevisiae deletion strains, locus YML124C, strain tub3, active compounds read low 1.02 | S. cerevisiae deletion strains, locus YMR058W, strain fet3, active compounds read low 1.02 | S. cerevisiae deletion strains, locus YMR078C, strain ctf18, active compounds read low 1.02 | S. cerevisiae deletion strains, locus YMR125W, strain sto1, active compounds read low 1.02 | S. cerevisiae deletion strains, locus YMR129W, active compounds read low 1.03 | S. cerevisiae deletion strains, locus YMR205C, strain PFK2, active compounds read low 0.985 | S. cerevisiae deletion strains, locus YMR223W, strain ubp8, active compounds read low 1.01 | S. cerevisiae deletion strains, locus YMR231W, strain pep5, active compounds read low 1.03 | S. cerevisiae deletion strains, locus YMR263W, strain SAP30, active compounds read low 0.991 | S. cerevisiae deletion strains, locus YMR307W, strain GAS1, active compounds read low 1.04 | S. cerevisiae deletion strains, locus YNL067W, strain RPL9B, active compounds read low 1 | S. cerevisiae deletion strains, locus YNL071W, strain lat1, active compounds read low 1 | S. cerevisiae deletion strains, locus YNL128W, strain TEP1, active compounds read low 0.975 | S. cerevisiae deletion strains, locus YNL153C, strain GIM3, active compounds read low 1 | S. cerevisiae deletion strains, locus YNL183C, strain NPR1, active compounds read low 0.97 | S. cerevisiae deletion strains, locus YNL209W, strain ssb2, active compounds read low 1.01 | S. cerevisiae deletion strains, locus YNL233W, strain BNI4, active compounds read low 1.01 | S. cerevisiae deletion strains, locus YNL248C, strain rpa49, active compounds read low 1.03 | S. cerevisiae deletion strains, locus YNL250W, strain rad50, active compounds read low 1.01 | S. cerevisiae deletion strains, locus YNL271C, strain bni1, active compounds read low 1.01 | S. cerevisiae deletion strains, locus YNL298W, strain CLA4, active compounds read low 1.02 | S. cerevisiae deletion strains, locus YNL307C, strain MCK1, active compounds read low 1.03 | S. cerevisiae deletion strains, locus YNL322C, strain KRE1 (second series), active compounds read low 1.03 | S. cerevisiae deletion strains, locus YNL322C, strain KRE1, active compounds read low 0.999 | S. cerevisiae deletion strains, locus YNR049C, strain mso1, active compounds read low 1.01 | S. cerevisiae deletion strains, locus YNR052C, strain pop2, active compounds read low 1.02 | S. cerevisiae deletion strains, locus YOL006C, strain TOP1, active compounds read low 1.05 | S. cerevisiae deletion strains, locus YOL012C, strain htz1 0.78 | S. cerevisiae deletion strains, locus YOL147C, strain pex11, active compounds read low 1.01 | S. cerevisiae deletion strains, locus YOR001W, strain rrp6, active compounds read low 1.02 | S. cerevisiae deletion strains, locus YOR061W, strain CKA2, active compounds read low 1.01 | S. cerevisiae deletion strains, locus YOR069W, strain VPS5, active compounds read low 0.995 | S. cerevisiae deletion strains, locus YOR070C, strain gyp1, active compounds read low 1.02 | S. cerevisiae deletion strains, locus YOR080W, strain dia2, active compounds read low 1.04 | S. cerevisiae deletion strains, locus YOR083W, strain WHI5, active compounds read low 1.03 | S. cerevisiae deletion strains, locus YOR106W, strain vam3, active compounds read low 1.01 | S. cerevisiae deletion strains, locus YOR136W, strain idh2, active compounds read low 1.02 | S. cerevisiae deletion strains, locus YOR144C, strain elg1, active compounds read low 1.01 | S. cerevisiae deletion strains, locus YOR184W, strain ser1, active compounds read low 1.02 | S. cerevisiae deletion strains, locus YOR231W, strain MKK1, active compounds read low 0.996 | S. cerevisiae deletion strains, locus YOR265W, strain rbl2, active compounds read low 1.03 | S. cerevisiae deletion strains, locus YOR270C, strain vph1, active compounds read low 1.07 | S. cerevisiae deletion strains, locus YOR290C, strain snf2, active compounds read low 1.03 | S. cerevisiae deletion strains, locus YOR316C, strain cot1, active compounds read low 1.02 | S. cerevisiae deletion strains, locus YPL051W, strain arl3, active compounds read low 1.03 | S. cerevisiae deletion strains, locus YPL055C, strain LGE1, active compounds read low 0.997 | S. cerevisiae deletion strains, locus YPL078C, strain atp4, active compounds read low 1.02 | S. cerevisiae deletion strains, locus YPL106C, strain sse1, active compounds read low 0.991 | S. cerevisiae deletion strains, locus YPL240C, strain hsp82, active compounds read low 1.01 | S. cerevisiae deletion strains, locus YPL241C, strain CIN2, active compounds read low 1.01 | S. cerevisiae deletion strains, locus YPL256C, strain CLN2, active compounds read low 0.958 | S. cerevisiae deletion strains, locus YPR119W, strain clb2, active compounds read low 1.01 | S. cerevisiae deletion strains, locus YPR141C, strain kar3, active compounds read low 1.02 | S. cerevisiae deletion strains, locus YPR163C, strain tif3, active compounds read low 1.03 | S. cerevisiae deletion strains, locus YPR167C, strain met16, active compounds read low 1.02 | S. cerevisiae deletion strains, strain wtn01, active compounds read low 1.01 | S. cerevisiae strains, strain wild type, active compounds read low 0.981
